From PubChem
Only some compounds are listed: those with a hit (about 11% of all), similar ones and a draw of the others.
HEK293 tox: kills HEK 293 cells; Potency, µM (titrated, usually from 115 µM), for inactives: at the highest dose activity change, negative = cytotoxicity, most hits filed as inhibitors; AID 1345083; HEK 293 viability, ATP luminescence (CellTiter-Glo), 48-72 h; 6.6% of 94,000 active; note: nearly all actives have a fitted effect of over 60% in size
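qHTS cytotoxicity; HEK 293, 250 cells/well; compound pinned; 48 or 72 hr, 37 degree Celsius, 5% CO2, 95% humidity; CellTiter-Glo, 10 min RT; luminescence (ATP).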
3T3 cytotox: NIH 3T3 cell cytotoxicity; AID 1345082; Potency, µM (series often up to 96.7 µM), without a hit: at the highest dose activity change, negative = cytotoxicity, usual class: inhibitors; NIH 3T3 viability, CellTiter-Glo ATP luminescence, 48-72 h; 4.3% of 94,000 active; note: nearly all actives have a fitted effect of over 55% in size
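Viability of NIH 3T3 cells after 48 or 72 hr compound treatment at 37 °C was assessed by CellTiter-Glo, with luminescence imaged following a 10 min room-temperature step.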
Luciferase inh: Photinus pyralis luciferase inhibition; P08659; purified P. pyralis luciferase, luminescence, biochemical; Potency, µM (highest dose often 115 µM), hits mostly inhibitors; 2.5% of 76,000 active; AID 1347043; note: nearly all actives have a fitted effect of over 65% in size
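Purified P. pyralis luciferase (10nM final) in 50mM Tris acetate pH 7.5, 10mM Mg acetate, 0.01% Tween-20, 0.05% BSA with 10uM D-luciferin and 10uM ATP. Compounds titrated qHTS. Luminescence imaged on CCD.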
hNpr1 antagonist: human Npr1 receptor antagonism; HEK293 hNpr1 GloSensor cGMP, ANP-stimulated luminescence; 1.6% of 76,000 active; P16066; Potency, µM (top dose mostly 46.3 µM), for inactives: top-dose activity change, negative = inhibition, usual class: inhibitors; calls by dose curve; note: nearly all actives have a fitted effect of over 60% in size
Target sequence (P16066 whole entry, looked up): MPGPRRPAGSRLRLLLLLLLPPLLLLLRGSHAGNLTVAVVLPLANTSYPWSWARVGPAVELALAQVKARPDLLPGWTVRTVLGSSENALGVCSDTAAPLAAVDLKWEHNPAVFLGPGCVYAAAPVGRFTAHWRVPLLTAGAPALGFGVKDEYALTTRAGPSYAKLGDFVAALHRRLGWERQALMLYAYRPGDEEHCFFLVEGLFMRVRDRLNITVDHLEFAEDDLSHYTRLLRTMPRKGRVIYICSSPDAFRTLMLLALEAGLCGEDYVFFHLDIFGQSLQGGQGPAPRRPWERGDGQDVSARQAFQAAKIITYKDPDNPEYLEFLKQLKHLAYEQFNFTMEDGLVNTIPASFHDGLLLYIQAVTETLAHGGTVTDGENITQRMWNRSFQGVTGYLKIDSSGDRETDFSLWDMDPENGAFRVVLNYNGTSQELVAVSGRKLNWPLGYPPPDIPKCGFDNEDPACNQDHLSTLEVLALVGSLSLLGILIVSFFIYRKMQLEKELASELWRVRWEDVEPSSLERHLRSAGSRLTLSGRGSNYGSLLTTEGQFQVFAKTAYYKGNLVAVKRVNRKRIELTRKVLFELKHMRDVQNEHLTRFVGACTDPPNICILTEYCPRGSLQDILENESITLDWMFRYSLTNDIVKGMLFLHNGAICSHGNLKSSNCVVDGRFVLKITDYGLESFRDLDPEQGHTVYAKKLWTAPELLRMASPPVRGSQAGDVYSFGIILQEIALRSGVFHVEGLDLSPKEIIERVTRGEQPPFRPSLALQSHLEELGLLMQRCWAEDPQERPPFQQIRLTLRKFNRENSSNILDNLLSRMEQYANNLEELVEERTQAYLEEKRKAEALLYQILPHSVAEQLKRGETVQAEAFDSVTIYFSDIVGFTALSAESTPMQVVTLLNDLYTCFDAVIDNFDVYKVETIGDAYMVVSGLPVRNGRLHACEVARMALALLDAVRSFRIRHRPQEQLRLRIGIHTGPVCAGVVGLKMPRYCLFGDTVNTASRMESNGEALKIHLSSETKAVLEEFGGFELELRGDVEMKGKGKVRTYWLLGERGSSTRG
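HEK293 cells stably expressing human Npr1 and cGMP GloSensor pGS-40F, loaded 2 h with 2% GloSensor reagent, given compound 30 min at room temperature. Luminescence read before and 20 min after 0.1 nM hNppA.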
* = called active by the depositor; i = inactive; ? = inconclusive; . = not tested or not shown; ! = not active in a repeat; [ ] = another dose, or the depositor's remark. Unless noted, calls come from the whole dose curve; as a rule, active = well fitted curve in the direction sought with a large enough effect; inconclusive = small, poorly fitted or top-dose-only effect, or another doubt; inactive = no such curve, though single readings can be large; an effect the other way counts as inactive or inconclusive. % is set by controls: 0 for no effect and ±100 for the full control effect; potency is the fitted concentration of half-maximal effect.

SMILES	HEK293 tox	3T3 cytotox	Luciferase inh	hNpr1 antagonist
O=C(NCC1CCCCC1)C1CN(c2ccnc3ccnn23)C1	25.1µM*	-27.4%	.	.
COc1ccc([C@H]2C[C@@H](O)[C@@H](O)[C@@H]2NCc2cnn(C)c2)cc1	-11.7%[172 µM]	-7.0%[138 µM]	i	-2.6%[70.6 µM]
COc1cccc(N2C(=O)NC(=NC3CCCC3)C23CCN(Cc2cccn2C)C3)c1 (stereo not given)	-2.9%	i	.	.
O=C(c1[nH]nc2c1COc1ccccc1-2)N1CCC(Cc2nncn2CC2CC2)CC1	-28.3%	39.8µM*	i	-0.1%
C[C@H](C(=O)N1Cc2ccccc2CC2(CCN(CC3CCNCC3)CC2)C1)c1ccccc1	?	14.1µM*	.	.
CC1=C[C@@H](CC#N)[C@H](C(C)C)C[C@H]1CC(=O)NC1CCCCC1	89.1µM*	?	i	0.7%[70.6 µM]
COC(=O)CNC(=O)C1CCCN1C(=O)c1cccc(-c2ccccn2)c1 (stereo not given)	-12.2%	-9.0%	.	.
c1ccc(CN2CCC[C@H]2c2nc(-c3ccc(OC4CCCCC4)nc3)no2)nc1	63.1µM*	44.7µM*	?	?
COc1ccc(OC)c(C(O)Cn2ccn3nc(-c4ccc(C(C)C)cc4)cc3c2=O)c1 (stereo not given)	31.6µM*	-9.3%	?	?
O=C(NCc1cccc(C(F)(F)F)c1)c1ccc2nnc(C3CCOCC3)n2c1	-16.7%	?	.	.
O=C1COCC2(CN1Cc1ccccc1)CN(C(=O)C1(c3ccccc3)CC1)C2	-1.0%[172 µM]	79.4µM*	i	5.5%[70.6 µM]
COc1ccc([C@H]2C[C@@H](O)[C@@H](O)[C@@H]2NCc2ccccc2)cc1	-23.1%[172 µM]	0.7%[174 µM]	i	?
O=C(c1cc(Cl)ccc1F)N1CCC(OC2CCN(Cc3ccccc3)CC2)CC1	?	?	i	6.7%
COc1ccc(-n2nc3n(c2=O)CCN(Cc2ccccc2)C3)cc1	?	8.91µM*	.	.
COc1cccc(-c2cc(C(=O)NCc3ccc(C(F)(F)F)cc3)c3cnn(C)c3n2)c1	-8.1%	-11.2%	.	.
CC#CCn1cc2c3c(cccc31)[C@H](CC(C)C)N[C@H](C(=O)NCCNC(C)=O)C2	100µM*	?	i	-1.6%[70.6 µM]
CC1(COc2ccccc2)COc2ccc(C(=O)NCCc3ccccc3)cc2N1 (stereo not given)	?	?	i	-5.1%[70.6 µM]
COCCN1Cc2nc(-c3ccc(OC)c(F)c3)ccc2OCC1=O	-23.3%[172 µM]	?	i	-0.2%[70.6 µM]
CN1CCN(c2ccc(-c3cc4c(ccn4C)c(C(=O)NCC4CCOCC4)n3)cc2)CC1	?	20µM*	35.5µM*	1.8%
COc1ccc(C(=O)N2CCC(N3C(=O)c4c(c(C)nn4-c4ccccc4)C3C(C)C)CC2)cc1 (stereo not given)	-12.7%	-26.5%	.	.
O=C(Nc1cnc(-c2ccc(Cl)cc2)nc1)c1ccccc1F	-9.2%	2.5%	0.794µM*	-23.3%
Cn1ncc2c(C(=O)NCCc3ccc(Cl)cc3)cc(C(C)(C)C)nc21	39.8µM*!	?	.	.
O=C(NCC1CC1)C1CCCN(c2ccnc3ccnn23)C1 (stereo not given)	2.9%[172 µM]	-18.5%[138 µM]	.	.
COc1ccc(-c2nc(-c3c(C)noc3C)cc3c2cc(C)n3CCN(C)C)cc1OC	89.1µM*	?	i	-16.4%[70.6 µM]
CN(C)c1nccnc1OC1CCN(C(=O)c2ccn[nH]2)C1 (stereo not given)	-0.3%	i	25.1µM*	-7.5%
SMILES	HEK293 tox	3T3 cytotox	Luciferase inh	hNpr1 antagonist
O=C(N[C@@H]1CN(C(=O)Nc2ccc(OC(F)(F)F)cc2)CCC[C@H]1O)c1ccc(OCCN2CCOCC2)cc1	?	?	?	-2.0%
O=C(Nc1ccc(Cl)cc1Cl)c1cc2cccnn2n1	?	?	0.316µM*	2.24µM*
COc1cc(C(=O)NC2CCN(c3cc(-c4cccs4)[nH]n3)C2)cc(OC)c1OC (stereo not given)	?	?	i	-16.4%
COc1ccc(C)cc1NC(=O)N1C[C@@H](F)C[C@H]1C(=O)N1CCCCC1	1.1%	35.5µM*	i	-13.5%
COc1ccc(CO[C@H]2COCCN(c3nc4ccccc4s3)C2)cc1	100µM*	?	?	-4.5%[70.6 µM]
Nc1cccc(-c2ccc(N3CCOCC3)nn2)c1	?	?	3.16µM*	?
Cc1c(-c2ccc(F)cc2)[nH]c2ccc(CNC(=O)c3cnn(C)c3)cc12	39.8µM*	?	25.1µM*	?
Cc1ccc(OCc2nc(C3CCN(C(=O)c4ccn[nH]4)C3)no2)cc1 (stereo not given)	?	-26.0%	i	-14.8%
COc1cccc(-c2ncc3c(n2)OCCN(c2ccccc2)C3=O)c1OC	?	79.4µM*	?	-9.1%[70.6 µM]
COc1ccc(CN2CC(COc3ccccc3)Oc3ncccc3[S+]2(=O)[O-])cc1 (stereo not given)	22.4µM*	?	.	.
CCN1C(=O)CCC2(C(=O)Nc3cccc(OC)c3)CCCC=C12 (stereo not given)	1.8%	-8.5%	.	.
O=c1[nH]c(C2CCCN(Cc3ccc(-c4cc(F)cc(F)c4)cc3)C2)nc2ccc(F)cc12 (stereo not given)	44.7µM*!	?	i	-26.0%
Cc1nn(-c2ccccc2)c2c1C(C)N(C1CCCN(C(=O)c3ccncc3)C1)C2=O (stereo not given)	-25.7%	?	.	.
COc1ccc(-c2ccc3c(n2)CN(Cc2ccc(F)cc2)C(=O)CO3)cc1	?	?	i	?
Cc1ccc(C2Cn3cnc(C(=O)N4CCC(C(=O)NCCc5ccccc5)CC4)c3CO2)cc1 (stereo not given)	-2.6%	0.2%	?	4.2%
O=C(CN1C(=O)NC(c2ccc(Cl)cc2)C2=C1COC2=O)Nc1ccc2c(c1)CCC2 (stereo not given)	22.4µM*	25.1µM*	i	-29.0%
CCOc1ccccc1C1NC(=O)N(CC(=O)Nc2ccc(F)cc2)C2=C1C(=O)OC2 (stereo not given)	-17.7%	?	i	-11.5%
COCCn1cc2c3c(cccc31)CN(C(=O)CCCc1ccccc1)CC2	?	?	i	-29.4%
COC(=O)c1ccc2nc(CO[C@H]3CN(Cc4ccc5ccccc5n4)C[C@H]3F)[nH]c2c1	100µM*	?	?	1.4%[70.6 µM]
COc1ccc(CN(C)CC2CCN(CCc3ccc(F)cc3)CC2)cc1Cn1cccn1	28.2µM*	39.8µM*	i	-3.4%
O=C(NCc1cccs1)c1nc2sccn2c1-c1ccncc1	89.1µM*	?	.	.
COc1cccc(-c2cnc3[nH]cc(CC(N)=O)c3c2)c1	-18.7%[230 µM]	70.8µM*	89.1µM*	-18.5%[70.6 µM]
Cc1nnc2ccc(N3CCN(C(=O)C4CCCC4)CC3)nn12	-10.5%[172 µM]	?	.	.
O=C(Nc1cccc(C(F)(F)F)c1)O[C@@H]1CO[C@H]2[C@@H]1OC[C@@H]2n1nnnc1SC1CCCC1	?	39.8µM*	i	?
O=C(NCc1cccs1)C1CCN(c2nccc(Nc3ccccc3Cl)n2)CC1	44.7µM*	?	.	.
COC(=O)N1CCN(C(=O)c2nc3cccnc3n(C3CC3)c2=O)CC1	-10.0%	-16.4%	.	.
Cc1nn(-c2ccccc2)c2c1C(C)N(C1CCN(C(=O)c3cccc(C(F)(F)F)c3)CC1)C2=O (stereo not given)	44.7µM*	?	.	.
c1ccc(CN2CCC[C@H]2c2nc(-c3ccnc(N4CCOCC4)c3)no2)cc1	89.1µM*	?	i	-24.5%[70.6 µM]
C=CCS(=O)(=O)N1CCCC(CCc2cccc(OC)c2)C1 (stereo not given)	?	-29.2%	i	-0.8%
CCN1CC(C)(C)CN([S+](=O)([O-])c2ccc(C)cc2)CC1=O	-19.6%	?	.	.
